Inconclusive results are not listed. The source made the active and inactive calls. Calls follow the shape of the dose curve; as a rule, active = well fitted cell-killing curve with a large enough effect; inconclusive = small, poorly fitted or top-dose-only effect, or effect the other way; inactive = no such curve, though single readings can be large or run the other way.

This assay relates to PA-1. The assay can be described thus: Confirmatory qHTS for gynecologic anti-cancer compounds from libraries of approved drugs and bioactive compounds. Also: nearly all actives have a fitted effect of over 55% in size. The settings on record: gynecologic cancer cell panel viability, ATPlite luminescence, 48 h; series mostly up to 57.6 µM. The essentials:
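ATPlite luminescence read-out of cell viability; IC50 from 11-point 1:3 titrations, 57.5 uM to 0.977 nM, 48 h compound exposure at 37 C, 5% CO2. Cells seeded at 1,000/well 16 h before dosing.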
For orientation: qHTS replaces the single test concentration by a dilution series.
Potency is read from the fitted curve at half-maximal effect.

Turning to `FC(F)(F)c1ccc(/C=C/c2nc(COc3ccc(CCCCn4ccnn4)cc3)co2)cc1`, the Potency was 0.0193 µM (active). Consider `NS(=O)(=O)OC[C@@H]1C[C@@H](n2ccc3c(N[C@H]4CCc5ccccc54)ncnc32)C[C@@H]1O`, for which the Potency was 0.685 µM (active). For the compound `CCN1C[C@H](C)n2c(c(O)c3c(=O)n(Cc4ccc(F)c(Cl)c4)nc(C(=O)NC)c32)C1=O`, the Potency result is “inactive”.

As to `N=C(N)c1ccc(OCCCCCOc2ccc(C(=N)N)cc2)cc1`, the Potency was 4.32 µM (active). As to `COc1cc2c(c(OC)c1OC)-c1ccc(OC)c(=O)cc1[C@@H](NC(C)=O)CC2`, the Potency is 0.126 µM (active). For the compound `COc1cc2c(Oc3ccc(-c4cnc(Nc5ccc(F)cc5)n(C)c4=O)cc3F)ccnc2cc1OCCCN1CCOCC1`, the Potency is 21.7 µM (active). `Cc1ccc(C(=O)Nc2ccc(Oc3cc4cnn(C)c4cc3-c3cn[nH]c3)c(F)c2)c(=O)n1-c1ccc(F)cc1`: the Potency is 10.9 µM (active). As to `Nc1cccc(-c2cc3c(Oc4cccc(O)c4)ncnc3[nH]2)c1`, the Potency was 9.68 µM (active). For the compound `N#CC1(c2cccc(C(=O)Nc3cc(Oc4ccc5nc(NC(=O)C6CC6)sc5n4)ccc3F)c2Cl)CC1`, the Potency is 8.63 µM (active).

On to `Cc1csc(NC(=O)c2sc3nc4c(c(C(F)(F)F)c3c2N)CCC4)n1`, for which the Potency is 3.43 µM (active). The figure for `CC(C)[C@@H](CS(=O)(=O)C(C)C)N1C(=O)[C@@](C)(CC(=O)O)C[C@H](c2cccc(Cl)c2)[C@H]1c1ccc(Cl)cc1` is 2.43 µM (active); for `CC(C)n1nc(-c2cc3cc(O)ccc3[nH]2)c2c(N)ncnc21` it is 13.7 µM (active). As for `CCCC(=O)O[C@]1(C(=O)CCl)[C@@H](C)C[C@H]2[C@@H]3CCC4=CC(=O)C=C[C@]4(C)[C@@]3(F)C(=O)C[C@@]21C`, the Potency was 19.3 µM (active).

As to `COc1ccccc1N1CCN(CC(O)COc2cccc3ccccc23)CC1` (stereo not given), the Potency entry is “inactive”. `CN1CCN(c2ccc(OC(F)(F)F)c(Nc3ncc4c(n3)-c3c(c(C(N)=O)nn3CCO)CC4)c2)CC1`: the Potency is 0.153 µM (active). As to `OCCNC1CCCc2c1[nH]c1ccc(-c3ccccc3)cc21` (stereo not given), the Potency was 27.3 µM (active). As for `Cc1nc(N)nc(N)c1-c1ccc(Cl)c(Cl)c1`, the Potency is 1.37 µM (active).

As to `CCN1CCN(Cc2ccc(Nc3ncc(F)c(-c4cc(F)c5nc(C)n(C(C)C)c5c4)n3)nc2)CC1`, the Potency is 2.43 µM (active). Regarding `CCn1cc(-c2ccnc3[nH]c(-c4cccc(CN(C)C)c4)cc23)c(-c2ccc(NC(=O)N(C)C)cc2)n1`, the Potency is 8.41 µM (active). For the compound `CC(=O)NCC(=O)N1C2CCC1c1cc(Nc3ncc(C(F)(F)F)c(NC4CCC4)n3)ccc12` (stereo not given), the Potency is 0.685 µM (active). As for `CCc1cccc(CC)c1NC(=O)N1Cc2[nH]nc(NC(=O)c3ccc(N4CCN(C)CC4)cc3)c2C1`, the Potency was 2.43 µM (active). The entry for `O=C1N(c2ccccc2)c2ccccc2C1(Cc1ccncc1)Cc1ccncc1` is “inactive”; for `CCCCc1oc2ccc(NS(C)(=O)=O)cc2c1C(=O)c1ccc(OCCCN(CCCC)CCCC)cc1` it is 27.3 µM (active).

On to `COc1ccc(CCC(=O)c2c(O)cc(O[C@@H]3O[C@H](CO)[C@@H](O)[C@H](O)[C@H]3O[C@@H]3O[C@@H](C)[C@H](O)[C@@H](O)[C@H]3O)cc2O)cc1O`, for which the Potency entry is “inactive”. For the compound `CC[C@@]1(O)C(=O)OCc2c1cc1n(c2=O)Cc2cc3c(CN(C)C)c(O)ccc3nc2-1`, the Potency is 0.273 µM (active). Turning to `Nc1nc(=S)c2[nH]cnc2[nH]1`, the Potency was 6.85 µM (active). For `Cc1cc(C(=O)N2CCN(c3cccc(Cl)c3)CC2)n(-c2ccccc2)n1`, the Potency was 3.43 µM (active). Turning to `C[C@@]1(C(=O)Nc2ccc(F)nc2)CCCN1c1nc(Nc2cc(C3CC3)[nH]n2)c2cccn2n1`, the Potency is 0.0343 µM (active). Take `O=C(Nc1cn[nH]c1-c1nc2ccc(CN3CCOCC3)cc2[nH]1)NC1CC1`: the Potency is 3.85 µM (active). Regarding `CCS(=O)(=O)N1CCN(c2ccc(Nc3ncc(C(N)=O)c(NC4CC4)n3)cc2)CC1`, the Potency was 3.85 µM (active). Take `CC(C)(C(=O)NCC(F)(F)C(F)(F)F)C(=O)NC1C(=O)Nc2ccccc2-c2ccccc21` (stereo not given): the Potency is 9.68 µM (active).

Consider `NS(=O)(=O)c1ccc(Nc2nc(OCC3CCCCC3)c3[nH]cnc3n2)cc1`, for which the Potency entry is “inactive”. For `Nc1ccccc1NC(=O)c1ccc(CNC(=O)OCc2cccnc2)cc1`, the Potency was 1.53 µM (active). The figure for `CN(C)C1CCN(C(=O)c2ccc(NC(=O)Nc3nc(N4CCOCC4)nc(N4CCOCC4)n3)cc2)CC1` is 1.09 µM (active); for `CCC1C(=O)N(C)c2cnc(Nc3ccc(C(=O)NC4CCN(C)CC4)cc3OC)nc2N1C1CCCC1` (stereo not given) it is 0.0432 µM (active). On to `Oc1cn2c(n1)Nc1ccc(Cl)c(Cl)c1C2`, for which the Potency entry is “inactive”. As for `O=C(CCCCCCC(=O)Nc1ccccc1)NO`, the Potency is 1.37 µM (active). Regarding `CNC(=O)c1ccccc1Nc1nc(Nc2ccc(N3CCOCC3)cc2OC)ncc1Cl`, the Potency was 1.72 µM (active). `Cc1nc(NC(=O)N2CCCC2C(N)=O)sc1-c1csc(C(C)(C)C)n1` (stereo not given): the Potency was 27.3 µM (active). For the compound `COc1cc(N2CCC(N)CC2)ccc1Nc1ncc(Cl)c(-c2c[nH]c3ccccc23)n1`, the Potency is 19.3 µM (active).

These data come from PubChem BioAssay AID1345085 (National Center for Advancing Translational Sciences (NCATS), 2018).
